Test results taken from PubChem BioAssay AID1159580 (chemical genetic matrix, 2015).
Values joined by “and” are separate entries in the source; they are usually repeats but may differ in a detail not shown here. Equal entries are not always repeated. Hit rate of the full screen: of about 5,500 compounds, about 2,000 (36%) were called active. Inconclusive results (about 18%) are left out. The list shows a part of the results. A number with no mark means an inactive call. Cut-off read from the data, not from the text of the source: active = normalized growth mostly below about 0.91 (no sharp cut-off); inconclusive = no clear call, values can overlap the other calls; inactive = mostly above about 0.92.

Test: chemical genetic growth profiling, strain panel (AID 1159580);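 note: tested at 20 µM; growth read once vehicle control cultures reached saturation at 30 °C; 1 = growth at the plate median or of vehicle wells; lower values mean less growth of the strain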
Details: growth OD
[1] = S. cerevisiae deletion strains, locus YAL013W, strain DEP1, active compounds read low
[2] = S. cerevisiae deletion strains, locus YBR229C, strain ROT2, active compounds read low
[3] = S. cerevisiae deletion strains, locus YDL101C, strain DUN1, active compounds read low
[4] = S. cerevisiae deletion strains, locus YDR150W, strain NUM1, active compounds read low
[5] = S. cerevisiae deletion strains, locus YEL061C, strain CIN8, active compounds read low
[6] = S. cerevisiae deletion strains, locus YGR078C, strain PAC10, active compounds read low
[7] = S. cerevisiae deletion strains, locus YGR229C, strain SMI1, active compounds read low
[8] = S. cerevisiae deletion strains, locus YHR030C, strain SLT2, active compounds read low
[9] = S. cerevisiae deletion strains, locus YJR043C, strain POL32, active compounds read low
[10] = S. cerevisiae deletion strains, locus YJR075W, strain HOC1, active compounds read low
[11] = S. cerevisiae deletion strains, locus YKL190W, strain CNB1, active compounds read low
[12] = S. cerevisiae deletion strains, locus YLR039C, strain RIC1, active compounds read low
[13] = S. cerevisiae deletion strains, locus YLR262C, strain YPT6, active compounds read low
[14] = S. cerevisiae deletion strains, locus YMR263W, strain SAP30, active compounds read low
[15] = S. cerevisiae deletion strains, locus YNL128W, strain TEP1, active compounds read low
[16] = S. cerevisiae deletion strains, locus YNL153C, strain GIM3, active compounds read low
[17] = S. cerevisiae deletion strains, locus YNL322C, strain KRE1, active compounds read low
[18] = S. cerevisiae deletion strains, locus YPL055C, strain LGE1, active compounds read low
[19] = S. cerevisiae deletion strains, locus YPL241C, strain CIN2, active compounds read low

With CNCCc1ccccn1 the normalized growth [1] was 1.01, the normalized growth (S. cerevisiae deletion strains, locus YBR021W, strain FUR4, active compounds read low) was 1.02 and the normalized growth [2] was 1.01. The normalized growth (S. cerevisiae deletion strains, locus YCL029C, strain bik1, active compounds read low) was 1.04, the normalized growth (S. cerevisiae deletion strains, locus YDL035C, strain GPR1, active compounds read low) was 0.992 and the normalized growth (S. cerevisiae deletion strains, locus YDL074C, strain BRE1, active compounds read low) was 1.03. The normalized growth [3] was 1.01, the normalized growth (S. cerevisiae deletion strains, locus YDL134C, strain PPH21, active compounds read low) was 1.01 and the normalized growth (S. cerevisiae deletion strains, locus YDL185W, strain tfp1, active compounds read low) was 1.02. It also gave a normalized growth (S. cerevisiae deletion strains, locus YDL192W, strain arf1, active compounds read low) of 1.02, a normalized growth (S. cerevisiae deletion strains, locus YDR101C, strain arx1, active compounds read low) of 1.01 and a normalized growth [4] of 1.01. For the same compound, the normalized growth (S. cerevisiae deletion strains, locus YDR162C, strain NBP2, active compounds read low) was 1.01, the normalized growth (S. cerevisiae deletion strains, locus YDR318W, strain mcm21, active compounds read low) was 1.02 and the normalized growth (S. cerevisiae deletion strains, locus YDR388W, active compounds read low) was 1.01. The normalized growth (S. cerevisiae deletion strains, locus YDR502C, strain sam2, active compounds read low) was 1.01, the normalized growth [5] was 1.01 and the normalized growth (S. cerevisiae deletion strains, locus YER110C, active compounds read low) was 1.02. The normalized growth (S. cerevisiae deletion strains, locus YER155C, strain BEM2, active compounds read low) was 1, the normalized growth (S. cerevisiae deletion strains, locus YER167W, strain BCK2, active compounds read low) was 1.01 and the normalized growth (S. cerevisiae deletion strains, locus YGL078C, strain dbp3, active compounds read low) was 1.01. It also gave a normalized growth (S. cerevisiae deletion strains, locus YGL086W, strain mad1, active compounds read low) of 1, a normalized growth (S. cerevisiae deletion strains, locus YGL248W, strain PDE1, active compounds read low) of 1 and a normalized growth [6] of 1.03. For the same compound, the normalized growth (S. cerevisiae deletion strains, locus YGR135W, strain pre9, active compounds read low) was 1.01, the normalized growth [7] was 1.02 and the normalized growth (S. cerevisiae deletion strains, locus YGR252W, strain gcn5, active compounds read low) was 0.958. For the same compound, the normalized growth [8] was 1.01 and 1.04, the normalized growth (S. cerevisiae deletion strains, locus YHR079C, strain IRE1 (second series), active compounds read low) was 1.02 and the normalized growth (S. cerevisiae deletion strains, locus YHR079C, strain IRE1, active compounds read low) was 1.04. It also gave a normalized growth (S. cerevisiae deletion strains, locus YHR094C, strain hxt1, active compounds read low) of 1.01, a normalized growth (S. cerevisiae deletion strains, locus YHR129C, strain ARP1, active compounds read low) of 0.996 and a normalized growth (S. cerevisiae deletion strains, locus YHR200W, strain rpn10, active compounds read low) of 1.01. For the same compound, the normalized growth (S. cerevisiae deletion strains, locus YIL066C, strain RNR3, active compounds read low) was 1.02, the normalized growth (S. cerevisiae deletion strains, locus YIL073C, strain SPO22, active compounds read low) was 1.06 and the normalized growth (S. cerevisiae deletion strains, locus YIL125W, strain kgd1, active compounds read low) was 1. The normalized growth (S. cerevisiae deletion strains, locus YIR030C, strain dcg1, active compounds read low) was 1.01, the normalized growth (S. cerevisiae deletion strains, locus YJL095W, strain BCK1, active compounds read low) was 1.04 and 1.03 and the normalized growth (S. cerevisiae deletion strains, locus YJL134W, strain LCB3, active compounds read low) was 1. For the same compound, the normalized growth (S. cerevisiae deletion strains, locus YJL168C, strain set2, active compounds read low) was 1.01, the normalized growth (S. cerevisiae deletion strains, locus YJL187C, strain SWE1 (second series), active compounds read low) was 1.02 and the normalized growth [9] was 1.02. For the same compound, the normalized growth (S. cerevisiae deletion strains, locus YJR066W, strain TOR1, active compounds read low) was 0.978, the normalized growth [10] was 1.02 and the normalized growth (S. cerevisiae deletion strains, locus YKL009W, strain mrt4, active compounds read low) was 1.07. The normalized growth (S. cerevisiae deletion strains, locus YKL068W, active compounds read low) was 1.01, the normalized growth (S. cerevisiae deletion strains, locus YKL085W, strain MDH1 (second series), active compounds read low) was 1.01 and the normalized growth (S. cerevisiae deletion strains, locus YKL085W, strain MDH1, active compounds read low) was 1.01. It also gave a normalized growth [11] of 1.01, a normalized growth (S. cerevisiae deletion strains, locus YKR001C, strain vps1, active compounds read low) of 1.01 and a normalized growth [12] of 1.02. For the same compound, the normalized growth (S. cerevisiae deletion strains, locus YLR058C, strain SHM2, active compounds read low) was 1.01, the normalized growth (S. cerevisiae deletion strains, locus YLR102C, strain apc9, active compounds read low) was 1.02 and the normalized growth (S. cerevisiae deletion strains, locus YLR113W, strain HOG1, active compounds read low) was 1.03. For the same compound, the normalized growth [13] was 1.02, the normalized growth (S. cerevisiae deletion strains, locus YLR268W, strain sec22, active compounds read low) was 1.04 and the normalized growth (S. cerevisiae deletion strains, locus YLR330W, strain CHS5, active compounds read low) was 1.01. It also gave a normalized growth (S. cerevisiae deletion strains, locus YLR342W, strain FKS1 (second series), active compounds read low) of 1.02, a normalized growth (S. cerevisiae deletion strains, locus YLR371W, strain rom2, active compounds read low) of 1.02 and a normalized growth (S. cerevisiae deletion strains, locus YLR418C, strain cdc73, active compounds read low) of 1.03. It also gave a normalized growth (S. cerevisiae deletion strains, locus YML016C, strain PPZ1, active compounds read low) of 1, a normalized growth (S. cerevisiae deletion strains, locus YML032C, strain rad52, active compounds read low) of 1.03 and a normalized growth (S. cerevisiae deletion strains, locus YML124C, strain tub3, active compounds read low) of 1.01. The normalized growth (S. cerevisiae deletion strains, locus YMR078C, strain ctf18, active compounds read low) was 1.02, the normalized growth (S. cerevisiae deletion strains, locus YMR223W, strain ubp8, active compounds read low) was 1.01 and the normalized growth [14] was 1.03. The normalized growth (S. cerevisiae deletion strains, locus YMR307W, strain GAS1, active compounds read low) was 0.966, the normalized growth (S. cerevisiae deletion strains, locus YNL067W, strain RPL9B, active compounds read low) was 1.02 and the normalized growth [15] was 1.01. It also gave a normalized growth [16] of 1.01, a normalized growth (S. cerevisiae deletion strains, locus YNL183C, strain NPR1, active compounds read low) of 0.978 and a normalized growth (S. cerevisiae deletion strains, locus YNL233W, strain BNI4, active compounds read low) of 1.01. For the same compound, the normalized growth (S. cerevisiae deletion strains, locus YNL250W, strain rad50, active compounds read low) was 1.03, the normalized growth (S. cerevisiae deletion strains, locus YNL271C, strain bni1, active compounds read low) was 1.02 and the normalized growth (S. cerevisiae deletion strains, locus YNL298W, strain CLA4, active compounds read low) was 1.01. It also gave a normalized growth (S. cerevisiae deletion strains, locus YNL307C, strain MCK1, active compounds read low) of 1.02, a normalized growth [17] of 1.01 and a normalized growth (S. cerevisiae deletion strains, locus YNR052C, strain pop2, active compounds read low) of 1.01. It also gave a normalized growth (S. cerevisiae deletion strains, locus YOL006C, strain TOP1, active compounds read low) of 1.08, a normalized growth (S. cerevisiae deletion strains, locus YOL012C, strain htz1) of 0.922 and a normalized growth (S. cerevisiae deletion strains, locus YOL147C, strain pex11, active compounds read low) of 1.01. The normalized growth (S. cerevisiae deletion strains, locus YOR061W, strain CKA2, active compounds read low) was 1.01, the normalized growth (S. cerevisiae deletion strains, locus YOR069W, strain VPS5, active compounds read low) was 1.01 and the normalized growth (S. cerevisiae deletion strains, locus YOR136W, strain idh2, active compounds read low) was 1.01. For the same compound, the normalized growth (S. cerevisiae deletion strains, locus YOR144C, strain elg1, active compounds read low) was 1.01, the normalized growth (S. cerevisiae deletion strains, locus YOR184W, strain ser1, active compounds read low) was 1.02 and the normalized growth (S. cerevisiae deletion strains, locus YOR231W, strain MKK1, active compounds read low) was 1.02. It also gave a normalized growth (S. cerevisiae deletion strains, locus YOR316C, strain cot1, active compounds read low) of 1.01, a normalized growth [18] of 1.04 and a normalized growth [19] of 1.01. It also gave a normalized growth (S. cerevisiae deletion strains, locus YPL256C, strain CLN2, active compounds read low) of 1.04, a normalized growth (S. cerevisiae deletion strains, locus YPR119W, strain clb2, active compounds read low) of 1.01 and a normalized growth (S. cerevisiae deletion strains, locus YPR141C, strain kar3, active compounds read low) of 1.02. The normalized growth (S. cerevisiae deletion strains, locus YPR163C, strain tif3, active compounds read low) was 1.02, the normalized growth (S. cerevisiae deletion strains, locus YPR167C, strain met16, active compounds read low) was 1.01 and the normalized growth (S. cerevisiae deletion strains, strain wtn01, active compounds read low) was 1.01. It also gave a normalized growth (S. cerevisiae strains, strain wild type, active compounds read low) of 1.01.
Cc1ccc(C)c(NC(=S)N(CCc2ccccc2)CCc2ccccn2)c1 gave a normalized growth [1] of 0.989, a normalized growth [2] of 0.983 and a normalized growth (S. cerevisiae deletion strains, locus YCL061C, strain MRC1, active compounds read low) of 1. For the same compound, the normalized growth [3] was 1.04, the normalized growth [4] was 0.99 and the normalized growth [5] was 0.953. The normalized growth [6] was 0.996, the normalized growth [7] was 0.974 and the normalized growth [8] was 0.978. It also gave a normalized growth (S. cerevisiae deletion strains, locus YHR087W, strain rtc3, active compounds read low) of 0.958, a normalized growth (S. cerevisiae deletion strains, locus YJL187C, strain SWE1, active compounds read low) of 0.989 and a normalized growth [9] of 1.01. For the same compound, the normalized growth [10] was 0.999, the normalized growth [11] was 0.964 and the normalized growth [12] was 0.606 (active). It also gave a normalized growth (S. cerevisiae deletion strains, locus YLR058C, strain SHM2 (second series), active compounds read low) of 0.98, a normalized growth (S. cerevisiae deletion strains, locus YLR085C, strain ARP6, active compounds read low) of 0.928 and a normalized growth [13] of 0.853. It also gave a normalized growth (S. cerevisiae deletion strains, locus YML094W, strain GIM5, active compounds read low) of 0.95, a normalized growth (S. cerevisiae deletion strains, locus YMR219W, strain ESC1, active compounds read low) of 0.996 and a normalized growth [14] of 0.985. It also gave a normalized growth [16] of 1.01, a normalized growth (S. cerevisiae deletion strains, locus YNL298W, strain CLA4 (second series), active compounds read low) of 0.984 and a normalized growth [17] of 0.974. It also gave a normalized growth (S. cerevisiae deletion strains, locus YNR030W, strain Alg12, active compounds read low) of 0.988, a normalized growth [18] of 0.946 and a normalized growth [19] of 1.03. The normalized growth (S. cerevisiae deletion strains, locus YPR135W, strain CTF4, active compounds read low) was 0.942.
CNC(=O)OCC[N+](C)(C)C showed a normalized growth [1] of 0.99, a normalized growth (S. cerevisiae deletion strains, locus YAL040C, strain CLN3, active compounds read low) of 1 and a normalized growth (S. cerevisiae deletion strains, locus YCL061C, strain MRC1 (second series), active compounds read low) of 0.992. It also gave a normalized growth (S. cerevisiae deletion strains, locus YDR363W, strain ESC2, active compounds read low) of 0.957, a normalized growth (S. cerevisiae deletion strains, locus YER002W, strain NOP16, active compounds read low) of 0.968 and a normalized growth [10] of 1.01. It also gave a normalized growth [15] of 1, a normalized growth [16] of 0.983 and a normalized growth (S. cerevisiae deletion strains, locus YNL175C, strain NOP13, active compounds read low) of 0.973. For the same compound, the normalized growth (S. cerevisiae deletion strains, locus YNL197C, strain WHI3, active compounds read low) was 0.962, the normalized growth (S. cerevisiae deletion strains, locus YNL224C, strain SQS1, active compounds read low) was 0.989 and the normalized growth (S. cerevisiae deletion strains, locus YOR083W, strain WHI5 (second series), active compounds read low) was 0.985.
